An excerpt weighted towards active compounds, which were near 4.6% of everything screened.
D1 agonist: agonists of human D1 dopamine receptor; P21728; HEK293 T-REx D1 cells, calcium flux, agonist mode; hit rate 1% among 360,000; activation, % at 2 µM; further: 0% is about no effect
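Agonism was scored from calcium flux recorded over 180 s (1 read/s) after pintool compound addition, following a 10-cycle baseline. Cells were inducible force-coupled HEK293 TREx D1, plated overnight at 30 C and loaded with no-wash calcium dye.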
TRHR ag: TRH receptor (human) agonism | P34981 | TRHR cells, calcium flux fluo-8, FDSS agonist mode | activation, % at 2 µM | hit rate 0.18% among 360,000; further: 0% is about no effect
Target sequence (P34981 whole entry, looked up): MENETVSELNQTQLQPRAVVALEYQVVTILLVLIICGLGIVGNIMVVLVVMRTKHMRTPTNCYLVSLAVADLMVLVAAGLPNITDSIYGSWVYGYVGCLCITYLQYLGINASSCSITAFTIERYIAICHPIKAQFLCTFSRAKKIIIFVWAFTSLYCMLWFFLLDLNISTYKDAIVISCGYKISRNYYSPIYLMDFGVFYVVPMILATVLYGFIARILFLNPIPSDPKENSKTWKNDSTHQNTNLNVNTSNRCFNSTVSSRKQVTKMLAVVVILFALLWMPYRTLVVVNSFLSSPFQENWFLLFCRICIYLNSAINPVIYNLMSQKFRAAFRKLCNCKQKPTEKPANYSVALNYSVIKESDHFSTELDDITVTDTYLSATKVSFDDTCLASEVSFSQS
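Fluo-8-loaded TRHR cells; 10 s baseline, compound added, kinetic Ca2+ fluorescence read 1/s, agonist mode.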
D1 potentiator: human D1 dopamine receptor positive modulation. potentiation, % at 10 µM. hit rate 0.036% among 360,000. HEK293 TREx D1 cells, calcium flux, dopamine EC20 potentiation. P21728; in the data active means potentiation above about 30%; further: 0% is about no effect
TRHR enhancer: allosterically enhances the human TRH receptor; TRHR cells, fluo-8 calcium fluorescence, EC20 TRH enhancement; enhancement, % at 2 µM; hit rate 0.66% among 360,000; AID 493056; in the data active means enhancement above about 30%; further: 0% is about no effect
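Enhancer read-out: after compound pinning and an initial kinetic agonist-mode read, an EC20 of TRH (10 nM final) was injected and fluo-8 calcium signal (Ex 480/Em 530) followed at 1 s/cycle for 100 cycles in TRHR-expressing cells.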
D1 antag: human D1 dopamine receptor antagonism; hit rate 3.2% among 360,000; AID 504652; activity change, negative = inhibition, % at 10 µM; P21728; HEK293 TREx D1 cells, calcium flux, dopamine EC80; hits give low values; in the data active means activity change below about -30%; further: on the % scale 0 is the no-effect control and ±100 the full control effect
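Using tetracycline-induced force-coupled D1 Hek293 cells and a calcium dye, signals were followed for 180 s after compound, then for 180 s after EC80 dopamine, to detect inhibitors.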
An asterisk follows results filed as active; . = not tested or not shown. Unless noted, no stated cut-off is given here; in the data, active means activation above about 30%; inactive means the rest.

SMILES	D1 agonist	TRHR ag	D1 potentiator	TRHR enhancer	D1 antag
COc1ccc(-c2csc3ncnc(Nc4ccc(OC)c(OC)c4)c23)cc1	3.7	-0.7	1.9	-2.0	7.3
O=C(COc1ccccc1)Nc1ccc2nc(SCC(=O)N3CCOCC3)sc2c1	4.6	0.4	-1.2	-0.4	-7.3
COc1ccc(-c2csc(N(CCCN(C)C)C(=O)c3ccccc3C)n2)cc1	33.4*	4.3	-11.3	-1.3	-54.1*
COc1ccc(NC(=O)c2oc3ccc(S(=O)(=O)N4CCCCC4)cc3c2C)cc1Cl	0.0	0.0	0.7	-5.9	-2.7
Cc1cc2c(s1)c1c(n2C)C(=O)N(Cc2ccccc2F)C1	0.2	-0.1	1.4	4.0	-11.2
CC(C)c1cc(C(=O)Nc2cccc(Cl)c2)no1	4.4	1.2	-4.0	6.5	-10.9
Cc1ccccc1CN1CCN(C(=O)c2ccco2)CC1	1.0	0.3	-5.3	0.8	7.6
CCc1c(C)nc(SCc2nc(-c3ccccc3C)no2)[nH]c1=O	11.6	0.1	-3.7	-0.7	-12.3
COc1ccccc1N1C(=O)C2C(C(=O)c3ccccc3)=NN(c3ccccc3OC)C2C1=O (stereo unspecified)	78.4*	27.5	0.0	-1.3	8.4
COc1ccc2[nH]cc(CCNC(=O)Cc3ccc(Br)cc3)c2c1	6.1	-0.6	2.6	2.6	7.1
CN(c1ccccc1)S(=O)(=O)c1ccc(NC(=O)c2nc(S(C)(=O)=O)ncc2Cl)cc1	2.1	2.0	-9.9	17.0	-46.7*
CC(=O)Nc1ccc(S(=O)(=O)NNC(=O)COc2ccc(C)cc2)cc1	0.3	0.3	-19.4	0.0	-33.3*
N#C/C(=C\N1CCN(Cc2ccc3c(c2)OCO3)CC1)c1nc2ccccc2s1	11.9	-0.5	1.9	1.7	-8.8
COc1ccc(CCNc2oc(/C=C/c3ccc(OC)c(OC)c3)nc2C#N)cc1	-1.6	-1.5	-1.9	9.0	2.2
CC1CCCC(NC(=S)Nc2ccc(SC(F)F)cc2)C1C (stereo unspecified)	18.3	-0.4	-9.4	4.9	-43.9*
Cc1cccc(NC(=O)CN2C(=O)C3(SCC(=O)N3c3ccccc3)c3ccccc32)c1 (stereo unspecified)	4.9	-2.0	-1.0	3.5	-36.5*
Cc1cccc(OCC(=O)Nc2ccc3nc(Nc4cccc(Cl)c4)cc(C)c3c2)c1	0.8	0.6	-0.2	4.8	-18.8
CCOc1ccccc1OCC(=O)Nc1ccc(OC)c(S(=O)(=O)N2CCCCC2)c1	-0.5	0.3	0.5	1.4	-11.2
CCOc1cc(C2C(C(N)=O)=C(C)Nc3ncnn32)cc(Br)c1O (stereo unspecified)	1.7	0.4	2.5	3.6	9.0
CC(=O)c1ccc(NC(=S)NCCc2cccc(Cl)c2)cc1	21.7	1.1	-6.2	-0.5	-37.1*
CCOc1ccc(N2C(=O)CC(NC3CCN(C(=O)c4cccs4)CC3)C2=O)cc1 (stereo unspecified)	78.5*	-0.2	-3.9	2.3	28.8
Cc1ccc(C(C)C)c(OCC(O)CN2CCN(c3ccccc3F)CC2)c1 (stereo unspecified)	4.5	0.8	-1.4	11.4	-34.0*
CCO[C@H]1OC(C(=O)O)=C[C@@H](c2ccc3c(c2)OCO3)[C@@H]1CCCO	-3.3	-0.1	62.5*	2.0	-13.6
CCOc1ccc(-c2oc3cc(Cl)ccc3c(=O)c2O)cc1OC	95.8*	78.1*	-1.1	-11.5	20.3
CCCCC1CCC(C(=O)N2CC(=O)Nc3ccc(Cl)cc3C2c2ccc(F)cc2)CC1 (stereo unspecified)	0.0	0.4	-0.9	3.1	-9.4
S=C(NCCN(C1CCCCC1)C1CCCC1)Nc1cccc(Cl)c1	30.5*	2.9	-4.5	2.3	11.1
CC(CCc1ccccc1)NC(=O)CCc1cn(C)c2ccccc12 (stereo unspecified)	-0.2	-0.6	-1.1	0.8	-44.1*
COc1cc(OC)cc(C(=O)NCc2ccc3c(c2)CCN3C(=O)c2ccccc2)c1	2.4	-0.8	-3.8	0.2	12.1
CCSc1nnc2ccc(-c3ccc(C)cc3)nn12	58.8*	0.0	-4.1	-3.2	-28.2
Cc1ccc(S(=O)(=O)N2CCCCC2)cc1C(=O)NCc1ccccn1	-3.2	0.7	2.9	2.4	14.1

Compound activity from PubChem BioAssay.
